We go through 93 molecules from PubChem BioAssay AID492956 (The Scripps Research Institute Molecular Screening Center, 2010).

Structures are written as SMILES. The campaign covered roughly 340,000 compounds. About 3,300 (0.97%) were called active.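 The calls were made as follows: active = inhibition above the mean over all tested compounds plus 3 SD (cut at about 30% in these data); inactive = the rest.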 The sample as a whole holds a higher share of actives than the screen did.

The assay deals with Platelet-activating factor acetylhydrolase 2, cytoplasmic (Homo sapiens) (UniProt Q99487). The experiment in a line: inhibition of cytoplasmic PAF acetylhydrolase 2 – biochemical, fluorescence polarization, human, primary screen (AID 492956).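 Also: inhibitors block probe labeling of enzyme so polarization drops; 0% = enzyme with DMSO and 100% = wells lacking PAFAH2 protein.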 The note with it: recombinant PAFAH2, FP-rhodamine activity probe, at 3.39 µM, stronger effect = higher value. A general note: Polarisation of emitted light reports the rotation of a fluorescent probe.
On to `O=C(CN1C(=O)NC2(CCOc3ccccc32)C1=O)NCc1ccc(F)cc1` (stereo not drawn), for which the inhibition was -2.58% (inactive).

As to `COC(=O)Nc1nc2ccc(Sc3ccccc3)cc2[nH]1`, the inhibition is -5.35% (inactive).

Turning to `Cc1ccc(C)c(NC(=O)C2Cc3ccccc3CN2C(=O)OCc2ccccc2)c1` (stereo not drawn), the inhibition is 5.89% (inactive).

For `COCCCn1c(SCC(=O)Nc2oc(C)c3c(C)n[nH]c(=O)c23)nc2sc3c(c2c1=O)CCC3`, the inhibition is -2.08% (inactive).

With `CCc1cccc(C)c1NC(=O)COC(=O)CC1CCCC1`, the inhibition was 68.3% (active).

Take `O=C1NC(c2ccc(-c3ccccc3[N+](=O)[O-])o2)C(C(=O)c2ccc(Cl)cc2)C(O)(C(F)(F)F)N1` (stereo not drawn): the inhibition is 1.45% (inactive).

In the case of `CCCOc1ccc(NC(=O)CC2C(=O)N(C)C(=S)N2Cc2ccc3c(c2)OCO3)cc1` (stereo not drawn), the inhibition was -2.75% (inactive).

On to `O=C(CC1Sc2ccccc2NC1=O)NNc1ccc(Cl)c(Cl)c1` (stereo not drawn), for which the inhibition is 6.55% (inactive).

Regarding `Cc1ccc(S(=O)(=O)N(C)C)cc1NC(=O)COC(=O)c1c(C)noc1C`, the inhibition is -9.47% (inactive).

`Cc1cc(C(=O)NNC(=O)CCC2CCCCC2)c(C)o1`: the inhibition was 4.96% (inactive).

Turning to `COc1ccc(S(=O)(=O)N2CCC(C(=O)N3CCCC3)CC2)cc1C`, the inhibition is -0.54% (inactive).

As to `COc1ccccc1N1CC(O)=C(c2nc3ccccc3s2)C1=N`, the inhibition was 33.6% (active).

For the molecule `O=c1oc2ccccc2c(NC2CCCCC2)c1NS(=O)(=O)c1ccc(Cl)cc1`, the inhibition was 5.54% (inactive).

With `CC(=O)Nc1cccc(C(=O)OCC(=O)Nc2nnc(-c3ccccc3)o2)c1`, the inhibition is 4.32% (inactive).

As for `COc1ccc(C(CC(=O)N2CCN(c3ccccc3)CC2)c2c(O)cc(OC)cc2OC)cc1` (stereo not drawn), the inhibition is 1.97% (inactive).

On to `CCN(CC)CCCN1C(=O)C(=O)/C(=C(/O)c2c(C)nc3ccccn23)C1c1ccc(C)o1` (stereo not drawn), for which the inhibition is -8% (inactive).

Consider `CCN(C(=O)COC(=O)c1cc(NS(=O)(=O)c2ccc(Cl)c([N+](=O)[O-])c2)ccc1O)C1CCCCC1`, for which the inhibition is 14.6% (inactive).

As to `CCn1c(CNC(=O)c2ccccc2)nnc1SCC(=O)N1CCN(c2ccccc2)CC1`, the inhibition was -4.72% (inactive).

On to `Cc1ccc(OCC(=O)Nc2cccc3c2CCCC3)cc1C`, for which the inhibition was -17.9% (inactive).

Take `COc1ccc(CCNC(=O)CN(C)S(=O)(=O)c2ccc3nc(C)sc3c2)cc1OC`: the inhibition is -0.36% (inactive).

On to `O=C(C1CCN(S(=O)(=O)Cc2ccccc2)CC1)N1CCCc2ccccc21`, for which the inhibition was -7.5% (inactive).

For `O=C(COC(=O)c1cc([N+](=O)[O-])ccc1NCc1ccccc1)NC1CCCCC1`, the inhibition is 9.35% (inactive).

For the molecule `COC(=O)c1onc(-c2c(OC)cc(OC)cc2OC)c1C(=O)OC`, the inhibition is -0.23% (inactive).

Regarding `C/C(=N\OCC(=O)Nc1ccc(Br)cc1)c1cccs1`, the inhibition was -0.72% (inactive).

For the molecule `Cc1cc(C)c2oc(C(=O)Nc3ccc(S(=O)(=O)Nc4nccc(C)n4)cc3)cc(=O)c2c1`, the inhibition was -3.63% (inactive).

Regarding `Cc1cnc(NC(=O)c2ccccn2)s1`, the inhibition was 13.5% (inactive).

`CCOC(=O)C1C(=O)C=C(c2ccc(OC)cc2)CC1c1ccco1` (stereo not drawn): the inhibition is 6.12% (inactive).

With `CC1(C)C2CCC1(CS(=O)(=O)NCCc1c[nH]c3ccccc13)C(=O)C2` (stereo not drawn), the inhibition was 4.84% (inactive).

With `CCCCN(C)c1ccc([N+](=O)[O-])cc1`, the inhibition was -0.55% (inactive).

As to `Cc1cccc(/C=N/NC(=O)CNc2cccc3ccccc23)n1`, the inhibition is 47.5% (active).

With `CN(CC(=O)Nc1cccc(F)c1)C(=O)CC1CCCC1`, the inhibition is 0.25% (inactive).

With `C=CCN(CC=C)C(=O)COC(=O)c1n[nH]c2ccccc12`, the inhibition is 3.36% (inactive).

For the molecule `O=C(O)Cc1csc(NC(=O)CSc2nnnn2-c2ccc(O)cc2)n1`, the inhibition is 1.29% (inactive).

For the molecule `O=C(COC(=O)c1ccc(O)cc1O)NNC(=O)c1cccs1`, the inhibition was 6.29% (inactive).

With `COc1ccc(C(=O)OCC(=O)NCCCc2ccccc2)cc1OC`, the inhibition was 55.4% (active).

Regarding `COc1ccc(C(=O)n2nc(-c3ccc(Cl)cc3)nc2N)cc1OC`, the inhibition was 3.15% (inactive).

For the molecule `COc1cc(C(C)=O)ccc1OC(=O)CN1C(=O)c2ccccc2C1=O`, the inhibition is 1.95% (inactive).

For `O=[N+]([O-])c1ccc(Oc2ccc(F)cc2Br)c2ccncc12`, the inhibition was -2.87% (inactive).

`O=C(COC(=O)CCc1c[nH]c(=O)[nH]1)Nc1ccccc1Cl`: the inhibition is 1.19% (inactive).

Regarding `CC1CCc2sc(C(=O)N/N=C/C3CCCCC3)cc2C1` (stereo not drawn), the inhibition was 0.32% (inactive).

As to `O=c1[nH]c(/C=C/c2cccc(Br)c2)nc2ccccc12`, the inhibition is 6.48% (inactive).

Take `CCOC(=O)CCCN1CC(O)=C(c2nc3ccccc3s2)C1=N`: the inhibition was 34.8% (active).

`CC(C)(C)NC(=O)CSc1nnc(NC(=O)CCc2ccccc2)s1`: the inhibition was 0.99% (inactive).

Take `CC(=O)Nc1ccc(NC(=O)COc2ccc(-c3ccccc3)cc2)cc1`: the inhibition was -5.15% (inactive).

Take `CNC(=O)C1CC(=O)N(Cc2ccc3c(c2)OCO3)C(=Nc2ccc(F)cc2)S1` (stereo not drawn): the inhibition was 0.97% (inactive).

On to `COc1cc(C(=O)NCC2(c3ccccc3)CCCC2)ccc1OC(C)C`, for which the inhibition is 174% (active).

On to `CCC(CC)c1nnc(NC(=O)c2nn(C)c(=O)c3ccccc23)s1`, for which the inhibition was 0.88% (inactive).

On to `Cc1cccc(C(=O)OCC(=O)Nc2sc3c(c2C#N)CCC3)c1`, for which the inhibition is 3.15% (inactive).

Regarding `Cc1cc(=O)oc2c(C)c(OC(C)C(=O)NC3CCN(Cc4ccccc4)CC3)ccc12` (stereo not drawn), the inhibition is 1.42% (inactive).

In the case of `CCOc1ncccc1C(=O)OCC(=O)Nc1cccc(S(=O)(=O)N2CCCCCC2)c1`, the inhibition was 60% (active).

For `O=C(COC(=O)c1cccnc1Cl)NC(=O)NC1CCCCC1`, the inhibition was 0.86% (inactive).

With `COc1cccc2oc(CCc3ccccc3)cc(=O)c12`, the inhibition is 6.23% (inactive).

On to `O=C(COC(=O)c1ccc(F)cc1)Nc1ccc2c(c1)OCO2`, for which the inhibition was 81% (active).

As for `O=C(Nc1ccc(S(=O)(=O)N2CCCCC2)cc1)C1CC(=O)N(c2ccc(F)cc2)C1` (stereo not drawn), the inhibition was -0.7% (inactive).

Consider `Cc1ccc(CNC(=O)COC(=O)C2CCC2)cc1`, for which the inhibition is 3.66% (inactive).

With `O=[N+]([O-])c1cccc(/C([O-])=C(/C(=S)Nc2ccccc2F)[n+]2ccccc2)c1`, the inhibition is -4.94% (inactive).

Regarding `O=C(N/N=C/c1cc([N+](=O)[O-])ccc1O)/C(=C\c1cccs1)NC(=O)c1ccccc1`, the inhibition is -3.54% (inactive).

For the molecule `Nc1c(C(=O)OCC(=O)Nc2ccc(OC(F)F)cc2)[nH]c(=O)[nH]c1=O`, the inhibition is 5.59% (inactive).

In the case of `NC(=O)c1ccc(NC(=O)COC(=O)c2ccc([N+](=O)[O-])cc2)cc1`, the inhibition was 0.64% (inactive).

On to `S=C(NCc1ccco1)NCc1ccccc1Cl`, for which the inhibition was 2.25% (inactive).

`O=C(COC(=O)c1ccccc1)c1ccc2c(c1)OCCO2`: the inhibition was 2.41% (inactive).

For `COCCCNC(=O)c1c(F)c(F)c(F)c(F)c1F`, the inhibition was -4.37% (inactive).

Take `Cc1ccc(S(=O)(=O)N(C)C)cc1NC(=O)c1ccccc1Br`: the inhibition was 1.28% (inactive).

`N#Cc1ccc(N2Cc3ccccc3/C2=N/C(=O)Nc2ccc(Cl)cc2)cc1`: the inhibition is -0.92% (inactive).

In the case of `CCCCCn1c(=O)[nH]c2cc(C(=O)NCCCN3CCCCC3C)ccc2c1=O` (stereo not drawn), the inhibition was -5.12% (inactive).

`Cc1ccc2c(c1)C1CN(C)CCC1N2C(=O)c1ccccc1NS(=O)(=O)c1ccc(F)cc1C` (stereo not drawn): the inhibition is 41.1% (active).

As to `CC(C)COC(=O)n1c(=O)oc2ccc(S(=O)(=O)N3CCCCC3)cc21`, the inhibition is 67.9% (active).

In the case of `COCCCn1c(Cc2csc(Nc3cccc(Cl)c3)n2)nnc1SCC(=O)OC1CCCCC1`, the inhibition was 0.44% (inactive).

For `CC(=O)Cn1cnc2c(cnn2-c2ccccc2)c1=O`, the inhibition was -0.98% (inactive).

With `OC(CNC1CCCC1)COc1ccc(F)cc1` (stereo not drawn), the inhibition was -6.14% (inactive).

`Cc1ccc(-c2nc3c(cnn3-c3ccccc3)c(=O)o2)cc1`: the inhibition is 59.4% (active).

Consider `O=C(COC(=O)/C=C/c1ccc(S(=O)(=O)N2CCCCCC2)cc1)NCc1ccccc1Cl`, for which the inhibition is 33.9% (active).

For the molecule `COc1ccc(/C=C/C(=O)OCC(=O)Nc2cccc(Oc3ccccc3)c2)c(OC)c1`, the inhibition was 44.5% (active).

As to `O=C(NCc1cc(C(F)(F)F)cc(C(F)(F)F)c1)C1CC(c2cccc(F)c2)=NO1` (stereo not drawn), the inhibition was 6.39% (inactive).

On to `Oc1ccc2ccc3cccc[n+]3c2c1`, for which the inhibition was 9.81% (inactive).

`COc1ccc(CNC(=O)COC(=O)c2sccc2C)cc1OC`: the inhibition was 5.02% (inactive).

Turning to `COc1cccc(/C=C/C(=O)OCC(=O)N2CCN(c3ccccc3)CC2)c1`, the inhibition was 1.44% (inactive).

In the case of `C/C=C/C=C/C(=O)OCC(=O)Nc1ccc(Cl)cc1`, the inhibition is 86.5% (active).

`COCC1CCCN(C(=O)c2ccc3oc(C(C)C)nc3c2)C1` (stereo not drawn): the inhibition is 2.06% (inactive).

Take `O=C(OCC(=O)N1CCN(c2ccccc2)CC1)c1ccc([N+](=O)[O-])s1`: the inhibition was 35.3% (active).

`O=C(COc1ccc(Cl)cc1)Nc1ccccc1CO`: the inhibition is 0.9% (inactive).

As for `CN(C)S(=O)(=O)c1cccc(NC(=O)COC(=O)c2cc(=O)[nH]c(=O)[nH]2)c1`, the inhibition is 0.25% (inactive).

As for `C=CCN(C(=O)Cn1ncc2c1-c1cc(C)ccc1OC2)c1ccccc1`, the inhibition was 7.42% (inactive).

`COc1ccccc1C(=O)OCC(=O)Nc1cccc(S(=O)(=O)NC2=NCCCCC2)c1`: the inhibition was 12.3% (inactive).

`O=C(COC(=O)c1ccccc1SCC(=O)NC1CCCCC1)NC1CCCCC1`: the inhibition is 59.5% (active).

Turning to `CCOC(=O)C1=C(CNC2CCCCC2)NC(=O)NC1c1cc(C)ccc1C` (stereo not drawn), the inhibition is -10.1% (inactive).

For `COc1ccccc1CSc1ncc(-c2ccc([N+](=O)[O-])cc2)[nH]1`, the inhibition is 12% (inactive).

For `O=C(COC(=O)/C=C/c1ccc(Br)o1)Nc1cccc(S(=O)(=O)N2CCOCC2)c1`, the inhibition was 42% (active).

Regarding `CCC(=O)N(Cc1ccccc1)c1ccccn1`, the inhibition is -1.23% (inactive).

As to `O=S(=O)(NCc1ccccc1Br)c1ccccc1Br`, the inhibition was 3.56% (inactive).

Regarding `O=c1[nH]n(-c2ccc([N+](=O)[O-])cc2)c(=O)c2ccccc12`, the inhibition is 32.5% (active).

For `COc1cccc(NC(=O)[C@H](Cc2c[nH]c3ccccc23)NC(=O)[C@@H]2Cc3ccccc3CN2)c1`, the inhibition was 4.49% (inactive).

Take `O=C(COC(=O)c1ccco1)NCc1ccc(Cl)cc1`: the inhibition was 24.3% (inactive).

Usually inhibition stands for the relative decrease from the control value, in per cent.
